# Inconclusive results are not listed. Unmarked numbers belong to inactive results. Unless noted, the call rests on the fitted dose curve; in most records, active means well fitted cell-killing curve with a large enough effect in the repeat runs; inconclusive means weak or mixed curves; inactive means no such curve, though single readings can be large or run the other way. Where a SMILES comes first, the peptide text is derived from it. [ ]: non-standard residue; d: D form. pGlu = O=C1CC[C@@H](C(=O)O)N1
# Test system: not listed separately
# Assay: qHTS assay to identify small molecule antagonists of the peroxisome proliferator-activated receptor delta (PPARd) signaling pathway - cell viability counter screen (AID 743213); further: nearly all actives have a fitted effect of over 50% in size
# Conditions: PPARd-bla HEK293H viability, CellTiter-Glo luminescence, 17 h; series mostly up to 62 µM; viability change, negative = cytotoxic: at the top concentration
# Method in brief: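 Luminescence from CellTiter-Glo, added after the bla read and incubated 30 min at room temperature, gives viability of HEK293H PPARd-bla cells exposed to compounds for 17 h at 37 C with 300 nM L165041.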
# On the % scale 0 is the no-effect control and ±100 the full control effect.
row,SMILES,"viability change, negative = cytotoxic"
1,O=C(O)CNC(=O)c1ccccc1,11.1%
2,CC(C)CC(C)(N)C#N (stereo not given),-1.63% [at 80.4 µM]
3,CCOC(=O)c1cnc2c(cnn2CC)c1NN=C(C)C,16.5%
4,CC1=NN(c2cccc(S(=O)(=O)O)c2)C(=O)C1,6.02%
5,CCOC(=O)C1=NOC(c2ccccc2)(c2ccccc2)C1,-15.3%
6,CC12CCC(C(=O)C1=O)C2(C)C (stereo not given),-12.2% [at 80.4 µM]
7,Cc1ncc(COP(=O)(O)O)c(C=O)c1O,3.4%
8,CC(=O)Oc1cccc(C)c1,29.6%
9,CN1[C@@H]2CC[C@H]1CC(OC(=O)C(O)c1ccccc1)C2 (stereo not given in full),5.13%
10,CCN(CC#N)c1cccc(C)c1,-0.09%
11,CC1=NN(c2cc(S(=O)(=O)O)ccc2Cl)C(=O)C1N=Nc1ccccc1 (stereo not given),0.81%
12,CC(=O)c1ccccc1[N+](=O)[O-],14.1%
13,CCCCN(CCC(=O)OCC)C(C)=O,17.2%
14,CCOC(=O)COc1cc(-n2ncc(C(F)(F)F)c(C)c2=O)c(F)cc1Cl,3.65%
15,CC(=O)OCC(=O)[C@@]1(O)[C@H](C)C[C@H]2[C@@H]3CCC4=CC(=O)C=C[C@]4(C)[C@@]3(F)[C@@H](O)C[C@@]21C,-25.9%
16,O=C(O)CCCC[P+](c1ccccc1)(c1ccccc1)c1ccccc1,-20%

# Target: Peroxisome proliferator-activated receptor delta (Homo sapiens) (UniProt Q03181)
# Sequence (Q03181 whole entry, looked up): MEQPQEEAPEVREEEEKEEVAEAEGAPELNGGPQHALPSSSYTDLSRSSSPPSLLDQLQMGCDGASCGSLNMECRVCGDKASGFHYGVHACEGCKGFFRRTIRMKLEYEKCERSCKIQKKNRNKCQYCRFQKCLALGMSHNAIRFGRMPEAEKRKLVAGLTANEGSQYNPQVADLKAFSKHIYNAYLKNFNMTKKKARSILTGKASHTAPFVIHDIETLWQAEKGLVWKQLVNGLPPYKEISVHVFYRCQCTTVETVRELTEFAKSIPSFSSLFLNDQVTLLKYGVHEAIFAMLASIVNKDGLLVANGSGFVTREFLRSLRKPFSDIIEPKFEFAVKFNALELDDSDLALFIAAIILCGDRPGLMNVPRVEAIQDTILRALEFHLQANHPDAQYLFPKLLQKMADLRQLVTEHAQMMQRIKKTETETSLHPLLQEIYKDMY
# Assay: qHTS assay to identify small molecule antagonists of the peroxisome proliferator-activated receptor delta (PPARd) signaling pathway (AID 743215; active means well fitted inhibition curve with a large enough effect in the signal ratio in the repeat runs, not every such curve was filed as active; the % refers to the signal ratio;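 further: cells stimulated with agonist L165041 at 300 nM final during compound exposure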)
# Conditions: HEK293H PPARd-UAS-bla, beta-lactamase FRET ratio, antagonist, 17 h; series mostly up to 62 µM; ratio activity, negative = inhibition: at the top concentration
# Method in brief: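 Inhibition of L165041-driven (300 nM final) PPARd signaling is scored in HEK293H UAS-bla cells. Exposure lasts 17 h at 37 C; beta-lactamase activity is then read by FRET substrate fluorescence after 2 h at room temperature.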
row,SMILES,"ratio activity, negative = inhibition"
1,COc1ccccc1OCC1CNC(=O)O1 (stereo not given),6.35%
2,O=C1CCCCCCCCCCCCCCO1,7.18%
3,O=CN(CCO)CCO,0.931%
4,COc1cc(C(=O)OC(COCCC(C)C)CN2CCOCC2)cc(OC)c1OC (stereo not given),18.2%
5,NC(N)=NCCN1CCCCCCC1,5.69% [at 0.575 µM]
6,C=CCCC(=O)O,22.6%
7,CC(COc1ccccc1)NN (stereo not given),9.66%
8,Nc1ccn([C@@H]2O[C@H](CO)[C@@H](O)[C@@H]2O)c(=O)n1,3.45%
9,CCNC(=O)[C@@H]1CCCN1C(=O)[C@H](CCCN=C(N)N)NC(=O)[C@H](CC(C)C)NC(=O)CNC(=O)[C@H](Cc1ccc(O)cc1)NC(=O)[C@H](CO)NC(=O)[C@H](Cc1c[nH]c2ccccc12)NC(=O)[C@H](Cc1cnc[nH]1)NC(=O)[C@@H]1CCC(=O)N1 ([pGlu]HWSYGLRP-NHEt),7.44%
10,Clc1cc(Cl)cc(Cl)c1,-2.34%

# Target: Bile acid receptor (Homo sapiens) (UniProt Q96RI1)
# Sequence (Q96RI1 whole entry, looked up): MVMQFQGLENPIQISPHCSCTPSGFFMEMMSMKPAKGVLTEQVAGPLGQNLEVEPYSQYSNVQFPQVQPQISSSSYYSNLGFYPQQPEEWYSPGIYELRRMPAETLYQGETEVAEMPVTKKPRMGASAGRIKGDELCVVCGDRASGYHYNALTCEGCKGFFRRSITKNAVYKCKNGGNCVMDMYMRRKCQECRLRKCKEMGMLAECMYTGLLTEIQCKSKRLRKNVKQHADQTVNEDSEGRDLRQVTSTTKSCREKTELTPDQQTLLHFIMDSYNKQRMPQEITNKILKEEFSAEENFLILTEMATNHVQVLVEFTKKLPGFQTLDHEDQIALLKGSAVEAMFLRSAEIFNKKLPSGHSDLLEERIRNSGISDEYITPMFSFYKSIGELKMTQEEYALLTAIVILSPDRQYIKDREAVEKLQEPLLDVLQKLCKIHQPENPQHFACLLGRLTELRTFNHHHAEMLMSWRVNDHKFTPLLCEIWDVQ
# Assay: qHTS assay to identify small molecule antagonists of the farnesoid-X-receptor (FXR) signaling pathway (AID 743217; active means well fitted inhibition curve with a large enough effect in the signal ratio in the repeat runs, not every such curve was filed as active; the % refers to the signal ratio)
# Conditions: HEK293T FXR-UAS-bla, beta-lactamase ratio, CDCA-stimulated, 16 h; series mostly up to 62.6 µM; activity change, negative = inhibition: at the top concentration
# Method in brief: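 Antagonist mode against 50 uM (final) chenodeoxycholic acid stimulation in FXR-bla HEK 293T cells, 16 h at 37 °C. Inhibition detected as reduced beta-lactamase activity via LiveBLAzer B/G FRET fluorescence after 2 h at room temperature.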
row,SMILES,"activity change, negative = inhibition"
1,CC(C)CC(C)(N)C#N (stereo not given),2.1% [at 81.1 µM]
2,CO/N=C(\C(=O)N[C@@H]1C(=O)N2C(C(=O)O)=C(CSc3nc(=O)c(O)nn3C)CS[C@H]12)c1csc(N)n1,13.7%
3,CCOC(=O)C1=NOC(c2ccccc2)(c2ccccc2)C1,5.28%
4,COc1cc(C(=O)OC(COCCC(C)C)CN2CCOCC2)cc(OC)c1OC (stereo not given),0.836%
5,CC12CCC(C(=O)C1=O)C2(C)C (stereo not given),1.04% [at 81.1 µM]
6,CC(N)C12CC3CC(CC(C3)C1)C2 (stereo not given),-10.8%
7,CC1=NN(c2cc(S(=O)(=O)O)ccc2Cl)C(=O)C1N=Nc1ccccc1 (stereo not given),4.93%
8,CC(C)CCCO,3.84%
9,[K+],-0.0804%
